# D2 antagonist: antagonizes the human D2 dopamine receptor. hit rate 2% among 340,000. inhibition, % at 10 µM. P14416. HEK293 TREx D2 cells, calcium flux, dopamine EC80; in the data active = inhibition above about 30%; inactive = below that, where a call was filed; also: 0% is about no effect
# Target sequence (P14416 whole entry, looked up): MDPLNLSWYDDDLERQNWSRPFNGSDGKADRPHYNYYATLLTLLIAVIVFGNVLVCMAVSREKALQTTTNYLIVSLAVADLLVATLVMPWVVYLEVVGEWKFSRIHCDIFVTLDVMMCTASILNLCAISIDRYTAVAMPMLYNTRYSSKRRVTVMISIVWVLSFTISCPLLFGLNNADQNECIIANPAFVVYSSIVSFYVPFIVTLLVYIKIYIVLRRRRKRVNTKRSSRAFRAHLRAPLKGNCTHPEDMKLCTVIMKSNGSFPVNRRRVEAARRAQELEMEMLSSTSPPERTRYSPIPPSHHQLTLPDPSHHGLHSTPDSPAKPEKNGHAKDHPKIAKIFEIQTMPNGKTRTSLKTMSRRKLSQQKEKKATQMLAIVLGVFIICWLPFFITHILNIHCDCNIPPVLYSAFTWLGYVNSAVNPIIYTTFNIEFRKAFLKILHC
#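 Inhibition of EC80 dopamine-driven calcium flux, recorded kinetically, defines activity here; cells are a tetracycline-induced HEK293 T-REx line expressing force-coupled D2.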
# D2 ag-1: D2 dopamine receptor (human) agonism | P14416 | HEK293 T-REx D2 cells, calcium flux agonist mode | activation, % at 2 µM | hit rate 0.53% among 340,000;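 active = activation over 3 SD above normal in the single-dose calcium agonist read, cut at about 30% in these data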; also: 0% is about no effect
#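 In this primary screen, compounds producing a positive calcium signal within 180 s of addition to tetracycline-induced, force-coupled HEK293 Trex D2 cells are flagged; cells are dye-loaded with a no-wash calcium kit beforehand.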
# D2 ag-2: activates the human D2 dopamine receptor; DiscoveRx PathHunter D2 beta-arrestin, luminescence, 90 min; 100% = 57 uM dopamine signal; AID 624465; activation, % (test concentration not listed); hit rate 0.084% among 360,000; P14416; in the data active = activation above about 40%; inconclusive = between about 15% and that limit
#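 Agonist mode: compounds alone added to overnight-plated D2 PathHunter cells for 90 min at 37 C, with 57 uM final dopamine (EC100) defining full response. Beta-arrestin recruitment detected by chemiluminescent reagent, read after 1 h at ambient temperature.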
# D2 PAM-1: potentiates the human D2 dopamine receptor allosterically; AID 624464; hit rate 0.23% among 360,000; potentiation, % (test concentration not listed); P14416; DiscoveRx D2 beta-arrestin cells, luminescence, 90 min; 100% = 57 uM dopamine signal; in the data active = potentiation above about 50%; inconclusive = mostly about 30% to 49%
#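 D2 cells co-treated with compound plus 50 nM dopamine (EC20) for 90 min at 37 deg C to detect potentiation. Beta-arrestin recruitment was read as enzyme-fragment luminescence after 1 h at ambient temperature. Full response was set by 57 uM dopamine.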
# D2 PAM-2: positive allosteric modulators of human D2 dopamine receptor; HEK293 T-REx D2, calcium flux, EC20 dopamine potentiation; P14416; hit rate 0.34% among 340,000; potentiation, % at 10 µM;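 active = potentiation over 3 SD above the plate norm, cut at about 30% in these data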; also: 0% is about no effect
#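 Primary screen. Calcium kinetics in induced HEK293 T-REx D2 cells: compound pre-addition 180 s, EC20 dopamine, 180 s more.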
# * = called active by the depositor; ? = inconclusive; . = no result given. Shown are actives, neighbours in structure and some others; about 2.4% of the full set was active somewhere.
SMILES,D2 antagonist,D2 ag-1,D2 ag-2,D2 PAM-1,D2 PAM-2
COc1ccc(N2CCN(CC(=O)N3N=CCC3c3ccccc3)CC2)cc1 (stereo unspecified),12.7,0.1,0.2,-3.2,-3.0
CCN(c1ccccc1)S(=O)(=O)c1ccc(Cl)c(NC(=O)CN2CCCCCC2)c1,0.8,1.0,1.7,-4.9,-10.0
Cc1ccc(N2C(=O)CC(c3ccccc3F)C3=C2COC3=O)cc1Cl (stereo unspecified),.,-0.4,.,.,0.8
Cc1ccc(NC(=O)C2CCCN(c3ncnc4onc(C)c34)C2)cc1Cl (stereo unspecified),.,.,.,.,-5.2
COc1cccc(CN(C(=O)c2oc3cc(C)ccc3c2C)C2CCS(=O)(=O)C2)c1 (stereo unspecified),.,.,.,.,-3.5
CCN(Cc1ccccc1)C(=O)c1cc2c(s1)-c1c(C)cccc1OC2,.,.,.,.,8.0
COc1ccc2c(c1)CCc1c-2n[nH]c1C(=O)O,31.4*,0.5,1.3,1.8,-3.3
COc1cc2[nH]c(=S)nc(NCc3ccc(C)cc3)c2cc1OC,40.6*,-0.1,1.3,-10.8,-4.8
CC(C)N(c1ccccc1)c1ccc(NC(=S)NCCN(C)C)cc1,82.5*,1.2,4.8,-0.4,-28.6
COc1cccc(CNS(=O)(=O)c2cc(Br)cc3c2N(C(C)=O)C(C)C3)c1 (stereo unspecified),39.9*,0.2,-1.3,-12.7,-23.1
O=c1c(Cc2c(F)cccc2Cl)c(O)ccn1C1CCCCCC1,-13.6,9.5,-3.7,1.3,-5.6
COc1ccc(CCN(Cc2cc3cccc(C)c3[nH]c2=O)C(=O)NC2CCCCC2)cc1OC,31.3*,0.2,0.5,-0.9,18.6
O=C(C[n+]1ccccc1)N/N=C/c1cc(Br)ccc1O,36.4*,1.6,-6.0,-19.2,-8.3
CC(=O)O[C@]1(C(C)=O)CC[C@H]2[C@@H]3C=C(Cl)C4=CC(=O)CC[C@]4(C)[C@H]3CC[C@@]21C,-4.9,1.2,-3.9,-3.5,7.6
O=C1CSC(c2cccc([N+](=O)[O-])c2)N1Cc1ccccc1 (stereo unspecified),30.3*,-0.6,7.3,-2.9,-9.8
CCCCn1c(N)c(N(CCC(C)C)C(=O)c2cccc(S(=O)(=O)N3CCN(C)CC3)c2)c(=O)[nH]c1=O,34.0*,0.1,-5.1,-15.4,-4.9
CN1CCN(S(=O)(=O)c2cccc(C(=O)NC3(C)CCS(=O)(=O)C3)c2)CC1 (stereo unspecified),-1.5,0.2,-0.1,-21.8,40.7*
O=C(CSc1nnc(NC(=O)c2c(F)cccc2F)s1)NCC1CCCO1 (stereo unspecified),73.8*,0.9,0.9,8.8,-12.7
CCOC(=O)c1c(C)oc2c1c(C(c1cccnc1)N1CCCCC1)c(O)c1ccccc12 (stereo unspecified),-1.6,0.4,?,102.5*,-3.3
COc1cccc(NC(=O)C2Cc3ccccc3CN2C(=O)c2ccco2)c1 (stereo unspecified),-2.1,-1.2,-4.3,-5.8,1.7
CC(=C/c1ccccc1)/C=N/NC(=O)c1ccc2nc[nH]c2c1,-5.9,0.6,-1.0,-24.3,-24.6
O=C(Cn1ncc2c3ccccc3n(Cc3ccc(F)cc3)c2c1=O)NCc1ccccn1,.,.,.,.,28.6
Oc1nc(Nc2ccc(F)cc2)sc1/C=C1\C=Nc2ccccc21,9.0,-0.6,-0.4,-17.2,-7.0
COc1ccccc1CNC(=O)N[C@@H](Cc1ccccc1)C(=O)O,37.0*,-0.1,-0.7,-6.2,-0.3
NNC(=O)CN1C(c2ccc(Cl)cc2)=Nc2ccc(Br)cc2C1c1ccccc1 (stereo unspecified),.,0.3,-1.9,-31.8,-26.7
SMILES,D2 antagonist,D2 ag-1,D2 ag-2,D2 PAM-1,D2 PAM-2
COc1cc(Cl)c(C)cc1NC(=O)C1CCN(c2nc3ccccc3n3cccc23)CC1,.,-1.0,.,.,6.6
COc1ccc(C(CNC(=O)c2cccc(N(C)C)c2)N2CCCC2)cc1 (stereo unspecified),46.6*,0.1,-3.0,-19.4,-25.4
CCOc1cccc(CN2CCCC(C(=O)c3cc(Cl)ccc3OC)C2)c1O (stereo unspecified),65.6*,1.0,1.7,-22.1,-19.6
CCc1cccc(C)c1NC(=O)c1cnn(-c2ccc(F)cc2)c1-n1cccc1,.,-1.3,.,.,9.0
CCOC(=O)c1cnn(Cc2ccccc2)c1N,1.2,-0.4,0.3,8.2,-0.7
O=C(Nc1ccc2c(c1)OCCO2)c1cccc2nc3ccccc3nc12,-28.4,0.1,-2.7,-2.4,34.3*
Clc1ccc(-c2nnc(CNC3CC3)o2)cc1,-7.2,1.9,?,5.1,-5.1
COc1ccc(Br)cc1/C(C)=N/NC1=NCCN1,32.6*,0.8,-4.3,-43.6,-24.2
Cc1ccc(C)c(N2CCN(CC3CCCCC3)CC2)c1,62.2*,-0.8,3.2,-19.7,-20.8
Cc1ccc(-c2nc(CN3CCCCC3CCN3CCCC3=O)c(C)o2)o1 (stereo unspecified),.,.,-20.0,-15.7,.
c1csc(C2=Nn3c(nnc3-c3ccncc3)SC2)c1,20.5,0.8,-1.7,19.6,31.6*
Cc1cccc(N(CC(=O)NC2CCCC2)C(=O)CS(=O)CC(=O)Nc2ccc3c(c2)OCO3)c1 (stereo unspecified),31.7*,-0.1,-3.0,-8.3,-14.5
Cc1ccccc1NC(=S)NC1CC2CCC(C1)N2Cc1ccco1 (stereo unspecified),39.1*,0.2,-2.2,-20.9,-17.8
CCCN1CCN(c2nc(-c3cccs3)nc3ccccc23)CC1,36.6*,-0.7,-2.2,-42.5,-15.0
CCCCOc1ccc(NC2=NC3(CCCCC3)N=C(N)N2)cc1,35.5*,0.6,-0.5,-2.0,18.0
O=C(CN1CCN(c2ccc(O)cc2)CC1)Nc1ccc2c(c1)OCCO2,-9.5,36.2*,?,-10.0,-9.2
CC(C)CC(=O)Nc1ccc(S(=O)(=O)N2CCCC2)cc1,-25.0,-0.8,-5.3,-4.6,4.9
CC(=O)c1ccc(OC(=O)COc2ccccc2Cl)cc1,47.8*,1.0,-3.8,-1.9,-3.6
COc1ccc(S(=O)(=O)Nc2ccc(N3CCOCC3)cc2)cc1Br,30.5*,0.0,-0.4,-35.9,5.3
Cc1ccc(C(=O)NNC(=S)NC(=O)c2ccc(Cl)cc2Cl)cc1,-1.1,70.1*,-1.7,0.8,-22.8
Cc1cccc(C(=O)Nc2sc3c(c2C(=O)NC(C)C)CCCC3)c1,.,0.4,.,.,4.6
Cc1coc2c(C)c3oc(=O)c(CCC(=O)N4CCC(C(=O)NCCCC(=O)O)(c5ccccc5)CC4)c(C)c3cc12,-3.0,0.0,1.3,-7.5,41.4*
COc1ccc(NC(=O)CSc2nc3c(c(=O)n2-c2ccc(F)cc2)SCC3)c(OC)c1,37.7*,0.4,-4.4,-20.2,3.5
O=C(CCCN1C(=O)c2cccnc2C1=O)Nc1ccccc1F,-3.5,3.1,1.8,1.1,9.7
Cc1cc(NC(=O)c2ccc(Cn3cc([N+](=O)[O-])cn3)o2)no1,.,.,-1.0,-4.8,.
CCCn1c(N)c(C(=O)CSc2nnc(-c3c[nH]c4ccccc34)n2C2CC2)c(=O)[nH]c1=O,.,.,-1.9,-6.5,.
Cc1sc2nc(C3CC3)nc(SCC(=O)NCc3ccco3)c2c1C,8.4,-0.1,6.4,-14.9,11.5
CCN(CC)CC#CCC(O)(c1ccccc1)c1ccc(Br)cc1 (stereo unspecified),34.5*,0.2,0.0,-19.6,-19.8

# Bioassay records: PubChem BioAssay, National Center for Advancing Translational Sciences (NCATS)
